Reference: PubChem BioAssay AID463173 (ICCB-Longwood Screening Facility, Harvard Medical School, 2010)
Screen size: about 52,000 compounds; about 1,700 (3.3%) were called active. The entries come from a sample that favours actives as a whole. Values without a mark were called inactive. Rule as the data show it: active = survival mostly below about 52% (no sharp cut-off); inactive = mostly above about 56%.

What follows are molecules tested on Wild type (assay: growth inhibition of S. aureus wild type versus tarO mutant, primary screen, teichoic acid synthesis inhibitors, RN4220, OD600 (AID 463173)). Details: S. aureus RN4220 wild type/DeltatarO growth, OD600, 18 h, active compounds read low, screened at 18.75 µg/mL (by protocol).

SMILES | survival
CC(C)c1ccc2occ(CC(=O)Nc3cccc(C(F)(F)F)c3)c2c1 | 0% (active)
Cn1c(=O)c2cc(C(=O)NC3CCCCCC3)sc2c2ccccc21 | 89%
Cc1ccccc1NC(=O)c1ccc(F)c(S(=O)(=O)N(C)Cc2ccccc2)c1 | 66%
CCC(Cc1ccccc1)NC(=O)Cn1ncc2c3ccccc3n(Cc3ccccc3)c2c1=O (stereo not drawn) | 80%
CCCNC(=O)Cn1nc(-c2ccc(OC)cc2)c2cnc3ccc(F)cc3c21 | 73%
CCOc1ccccc1N(C)C(=O)c1cc2c(s1)-c1ccccc1OC2 | 13% (active)
Cc1ccc(CCNC(=O)c2c(C)oc3nc(C)nc(N4CCOCC4)c23)cc1 | 124%
COc1ccc(C)cc1NC(=O)CN1C(=O)CSc2ccc(S(=O)(=O)N3CCCC3)cc21 | 93%
COc1ccc(OC)c(-c2nc3c(C#N)c[nH]n3c2NC2CCCCC2)c1 | 102%
CCOC(=O)c1c(NC(=O)CS(=O)(=O)c2ccc(C)cc2)sc2c1CCCCC2 | 87%
CCNC(=O)c1ccc(CSc2nc3cccnc3n2Cc2ccc(OC)cc2)cc1 | -3% (active)
COc1ccc(-c2cc(C(F)(F)F)nc(NCc3ccc(F)cc3)n2)cc1 | -5% (active)
Cc1cc(C)c(S(=O)(=O)NCCc2sc3nc(-c4ccc(F)cc4)nn3c2C)c(C)c1 | 63%
CCc1ccc(CNc2ccc3c(c2)ncn3C(C)(C)C)cc1 | -16% (active)
CCOc1cc(CNC(=O)c2ccc(Cn3c(=O)c4cccn4c4cccnc43)cc2)ccc1OC | 86%
COc1cc(C2NC(=O)c3c(sc4c3CCN(C)C4)N2)ccc1OC(=O)c1ccccc1 (stereo not drawn) | 80%
CCN1CCN(c2ncc3c(n2)CCN(Cc2cc(Br)cs2)C3)CC1 | 1% (active)
O=C(Cn1nnc2sc3c(c2c1=O)CCCC3)Nc1ccc(F)c(Cl)c1 | 33%
O=C(O)c1ccc(NC(=O)c2ccc(Br)c(S(=O)(=O)N3CCCC3)c2)cc1 | 70%
COc1ccc(-n2nnc(-c3nc(-c4cccs4)no3)c2N)cc1OC | 100%

SMILES | survival
CCCCN(CC)c1nc(-c2ccccc2F)nc2ccccc12 | 71%
CC(C)CCn1c(/C=C/c2ccccc2)nc2ccccc21 | -1% (active)
CCc1cccc(NC(=O)CSc2ncc3c(n2)-c2ccccc2N(CC)S3(=O)=O)c1 | 95%
CCCCn1c(=O)c2oc3ccccc3c2n(Cc2ccc(OC)cc2)c1=O | 115%
CCN(CC)C(=O)C1CCN(Cc2ccccc2F)CC1 | 107%
Cc1ccc(-c2nc(S(=O)(=O)c3ccc(F)cc3)c(N3CCN(c4ccccc4)CC3)o2)cc1 | 89%
Cc1cc(Sc2ccc(Cl)cc2)nc2ccccc12 | 50%
CCCCSc1nc(-c2ccc(OC)cc2)ccc1C#N | 28%
O=C(CSc1nc2c([nH]c3ccccc32)c(=O)n1-c1ccccc1)N1CCCCC1 | 69%
CCOC(=O)c1c(NC(=O)C(C)Oc2ccc(Cl)c(C)c2)sc2c1CCCC2 (stereo not drawn) | 50%
CC(NC(=O)C(=O)Nc1c2c(nn1-c1ccc(F)cc1)CSC2)c1ccccc1 (stereo not drawn) | -4% (active)
Cc1ccc(C(=O)Nc2cccc3cccnc23)cc1Cl | 75%
Cc1ccccc1-c1nnc(SCC(=O)N2CCCc3ccccc32)o1 | 15% (active)
Cc1ccc(C)c(Oc2nc3c(c(=O)n(C)c(=O)n3C)n2Cc2ccccc2)c1 | 73%
CC1CCCCN1CCCNC(=O)Cn1ncc2c3ccccc3n(Cc3ccccc3F)c2c1=O (stereo not drawn) | 90%
COC(=O)CSc1ncc2c(n1)-c1ccccc1N(Cc1cccc(F)c1)S2(=O)=O | 70%
Cc1c(-c2ccccc2)c(=O)oc2ccc(OC(=O)N3CCOCC3)cc12 | 78%
O=S(=O)(Nc1nc2n(n1)C(c1ccc(F)cc1)C=C(c1ccc(Cl)cc1)N2)c1ccccc1 (stereo not drawn) | 57%
CC1CCCN(c2nc3nonc3nc2Nc2cccc(Cl)c2)C1 (stereo not drawn) | 0% (active)
CCOc1ccccc1CNC(=O)Cn1c(-c2ccccc2)cc(C(C)=O)c1C | 67%

SMILES | survival
COc1ccccc1CNC(=O)C(=O)NCC(c1ccco1)S(=O)(=O)c1cccs1 (stereo not drawn) | 101%
O=C(Cn1ccc2cc(S(=O)(=O)N3CCCCCC3)ccc21)NCCc1ccccc1Cl | 72%
CCOc1ccc(NC(=O)c2oc3ccccc3c2NC(=O)C2CCCCC2)cc1 | 84%
Cc1ccc(Cl)cc1NC(=O)c1cc(-c2ccc3c(c2)OCCO3)on1 | 67%
Cc1c(C(=O)NCCc2ccc(Cl)cc2)sc2nc3n(c(=O)c12)CCCC3 | 78%
Cc1cccc(Cn2c(SCc3ccc(C(=O)NCc4cccs4)cc3)nc3ccncc32)c1 | 84%
COCCNC(=O)CSc1nc2cc3c(cc2c(=O)n1CCCCCC(=O)NCc1ccc(OC)cc1)OCO3 | 63%
COc1ccc(N2CC(NC(=O)/C=C\c3ccccc3)CC2=O)cc1 (stereo not drawn) | 101%
CC1=C(c2ccc(C)cc2)S(=O)(=O)N(Cc2ccc(C(=O)Nc3ccccc3C)cc2)C1=O | 78%
CC(C)(C)OC(=O)N1CCC(c2c(C(=O)NCCN3CCOCC3)cnn2-c2ccccc2)CC1 | 64%
Cn1c(Cc2cccs2)nnc1SCC(=O)N1CCCc2ccccc21 | 109%
CCCc1nc(C(C#N)c2ccc(F)cc2)c2nnn(Cc3ccccc3)c2n1 (stereo not drawn) | 109%
CCOc1ccc(-c2cn3c(n2)sc2cc(C(=O)NCCCN(CC)CC)ccc23)cc1 | 2% (active)
CSc1nnc(COc2ccc(Cl)cc2)n1C | 101%
CCn1c(=O)cc(OCC(=O)N(C)c2cc(Cl)ccc2C)c2ccccc21 | 62%
CC(=O)N1CCCc2cc(S(=O)(=O)N(Cc3ccccc3)C(C)C)ccc21 | 73%
CCn1c(NCc2ccc(OC)c(OC)c2)nc2ccccc21 | 127%
CCOc1ccc(-c2c(C)nn3c(C)c(C(=O)Nc4cccc(Cl)c4C)cnc23)cc1OCC | 67%
